Screens deposited in PubChem BioAssay by The Scripps Research Institute Molecular Screening Center.
PAFAH2 inh – PAFAH2 enzyme inhibitors, primary screen, biochemical, fluorescence polarization, human; Platelet-activating factor acetylhydrolase 2, cytoplasmic (Homo sapiens), Q99487; recombinant PAFAH2, FP-rhodamine activity probe; inhibition, % at 3.39 µM; 0.99% of 340,000 active;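 active means inhibition above the mean over all tested compounds plus 3 SD, cut at about 30% in these data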;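 further: inhibitors block probe labeling of enzyme so polarization drops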
LYPLA1 inh – LYPLA1 inhibitors, primary screen, counter-screen for PME1 inhibitor project, biochemical, fluorescence polarization, FP-Rh probe ABPP. recombinant LYPLA1. inhibition, % at 5.9 µM. 0.16% of 320,000 active. AID 2174, 2009;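 active means inhibition above the mean of all tested compounds plus 3 SD, set per campaign, cut at about 14% in these data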;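 further: inhibitors block serine hydrolase probe labeling of LYPLA1 so polarization falls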
PAFAH1B3 inh – PAFAH1B3 enzyme inhibitors, primary screen, biochemical, fluorescence polarization, human; Platelet-activating factor acetylhydrolase IB subunit alpha1 (Homo sapiens), Q15102; recombinant PAFAH1B3, FP-rhodamine probe; inhibition, % at 3.39 µM; 0.28% of 340,000 active;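 active means inhibition above the screen-wide average of all tested compounds plus 3 SD, cut at about 25% in these data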
Target sequence (Q15102 whole entry, looked up): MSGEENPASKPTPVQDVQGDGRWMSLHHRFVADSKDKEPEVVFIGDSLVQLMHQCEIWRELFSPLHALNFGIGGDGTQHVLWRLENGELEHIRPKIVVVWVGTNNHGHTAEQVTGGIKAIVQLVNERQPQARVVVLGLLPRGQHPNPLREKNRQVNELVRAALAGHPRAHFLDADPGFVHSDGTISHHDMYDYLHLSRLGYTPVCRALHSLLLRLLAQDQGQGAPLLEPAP
LYPLA2 counter – LYPLA2 inhibitors, primary screen, counter-screen for PME1 inhibitor project, biochemical, fluorescence polarization, FP-Rh probe ABPP. Acyl-protein thioesterase 2 (Homo sapiens), O95372. recombinant LYPLA2. inhibition, % at 5.9 µM. 0.38% of 320,000 active. AID 2177, 2009;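 active means inhibition above the screen-wide mean plus 3 SD, limit set per campaign, cut at about 26% in these data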
PAFAH1B2 inh – PAFAH1B2 enzyme inhibitors, primary screen, biochemical, fluorescence polarization, human. Platelet-activating factor acetylhydrolase IB subunit alpha2 (Homo sapiens), P68402. recombinant PAFAH1B2, FP-rhodamine activity probe. inhibition, % at 3.39 µM. 1.2% of 340,000 active. AID 492953, 2010;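 active means inhibition above the mean of all tested compounds plus 3 SD, cut at about 24% in these data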
pPAFAH inh – pPAFAH enzyme inhibitors, primary screen, biochemical, fluorescence polarization, human. AID 463082, 2010. recombinant pPAFAH, FP-rhodamine probe fluorescence polarization. inhibition, % at 3.39 µM. 1.5% of 330,000 active. Platelet-activating factor acetylhydrolase (Homo sapiens), Q13093;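 active means inhibition above the mean inhibition across the screen plus 3 SD, cut at about 25% in these data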;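 further: inhibitors block binding of the rhodamine activity-based probe so polarization drops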
Target sequence (Q13093 whole entry, looked up): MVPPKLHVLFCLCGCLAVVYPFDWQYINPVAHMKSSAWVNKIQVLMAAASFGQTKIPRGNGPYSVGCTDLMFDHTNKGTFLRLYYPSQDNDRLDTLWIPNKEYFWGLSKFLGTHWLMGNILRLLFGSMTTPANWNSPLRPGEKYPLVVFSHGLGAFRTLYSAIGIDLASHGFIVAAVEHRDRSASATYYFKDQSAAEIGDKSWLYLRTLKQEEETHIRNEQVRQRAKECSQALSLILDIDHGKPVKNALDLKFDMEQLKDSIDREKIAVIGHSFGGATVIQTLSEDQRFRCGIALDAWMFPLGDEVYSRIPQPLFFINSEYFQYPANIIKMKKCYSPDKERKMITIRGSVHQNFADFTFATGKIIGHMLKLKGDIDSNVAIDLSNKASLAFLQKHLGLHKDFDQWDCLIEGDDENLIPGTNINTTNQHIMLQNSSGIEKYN
LYPLA1 confirm – LYPLA1 inhibitors, retest, confirmation, counter-screen for PME1 inhibitor project, biochemical, fluorescence polarization, FP-Rh probe ABPP | inhibition, % at 5.9 µM | 69% of 480 active | shares compounds with LYPLA1 inh | AID 2233, 2010 | recombinant LYPLA1;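 active means mean inhibition across replicates above the hit cutoff set in the primary screen, cut at about 15% in these data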;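 further: loss of FP-Rh probe labeling of LYPLA1 seen as lower polarization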
Numbers stand for hits. Only some compounds are listed: those with a hit (about 2.9% of all), similar ones and a draw of the others.

How did Cc1cc(C)c2oc(C(=O)N3CCN(Cc4ccccc4)CC3)cc(=O)c2c1 do in these assays?
PAFAH2 inh: inactive; LYPLA1 inh: 20.9; PAFAH1B3 inh: inactive; LYPLA2 counter: inactive; PAFAH1B2 inh: inactive; pPAFAH inh: inactive; LYPLA1 confirm: 25.5

Results for COc1cc(C2CC(=O)c3cnc(NC(=O)COc4ccccc4)nc3C2)cc(OC)c1OC (stereo unspecified) ?
PAFAH2 inh: inactive; LYPLA1 inh: inactive; PAFAH1B3 inh: inactive; LYPLA2 counter: inactive; PAFAH1B2 inh: inactive; pPAFAH inh: inactive

What do the screens show for `Cc1sc(NC(=O)c2sc3nc4c(C)cccc4cc3c2N)c(C#N)c1C`?
PAFAH2 inh: inactive; LYPLA1 inh: inactive; PAFAH1B3 inh: inactive; LYPLA2 counter: inactive; PAFAH1B2 inh: inactive; pPAFAH inh: 27.2

How did O=C1NN(c2ccccc2)C(=O)/C1=C/c1ccc(-c2ccc(Cl)c(C(=O)O)c2)o1 do in these assays?
PAFAH2 inh: inactive; PAFAH1B3 inh: inactive; PAFAH1B2 inh: inactive

Results for COC(=O)C(=C/C=C/N1CCOCC1)C(=O)OC ?
LYPLA1 inh: 15.1; LYPLA2 counter: inactive; pPAFAH inh: 25.3; LYPLA1 confirm: inactive

What do the screens show for `O=C1c2cccc3c([N+](=O)[O-])ccc(c23)C(=O)N1c1ccc(Cl)cn1`?
PAFAH2 inh: inactive; LYPLA1 inh: inactive; PAFAH1B3 inh: 33.8; LYPLA2 counter: inactive; PAFAH1B2 inh: inactive; pPAFAH inh: inactive

Results for Cc1ccc(CNC(=O)Cn2cccc2C(=O)c2ccccc2C)cc1 ?
PAFAH2 inh: inactive; LYPLA1 inh: inactive; PAFAH1B3 inh: inactive; LYPLA2 counter: inactive; PAFAH1B2 inh: 26.6; pPAFAH inh: inactive

Results for Cc1ccc(/C=C2/SC(=O)NC2=S)o1 ?
PAFAH2 inh: 59.8; PAFAH1B3 inh: 45.2; PAFAH1B2 inh: 26.1

What do the screens show for `CC(NC(=O)CCc1c[nH]c2ccccc12)c1ccccc1` (stereo unspecified)?
PAFAH2 inh: inactive; LYPLA1 inh: inactive; PAFAH1B3 inh: inactive; LYPLA2 counter: inactive; PAFAH1B2 inh: inactive; pPAFAH inh: inactive

How did O=C(O)c1ccc(N=Nc2c(O)[nH]c3cc(Cl)ccc23)cc1 do in these assays?
PAFAH2 inh: inactive; LYPLA1 inh: inactive; PAFAH1B3 inh: inactive; LYPLA2 counter: inactive; PAFAH1B2 inh: inactive; pPAFAH inh: inactive

What do the screens show for `Cc1nn(-c2ccccc2)c(Cl)c1/C=N/NC(=O)c1ccc(NS(=O)(=O)c2cccs2)cc1`?
LYPLA1 inh: inactive; LYPLA2 counter: inactive; pPAFAH inh: inactive

Results for CCOc1ccc(C(=O)CCC(=O)N(CC)CC(=O)NCc2ccc(Cl)cc2)cc1 ?
PAFAH2 inh: inactive; LYPLA1 inh: inactive; PAFAH1B3 inh: inactive; LYPLA2 counter: inactive; PAFAH1B2 inh: inactive; pPAFAH inh: inactive

What do the screens show for `O=C(N/N=C/c1ccc(OCc2ccc(F)cc2)cc1)c1ccccc1`?
PAFAH2 inh: inactive; LYPLA1 inh: inactive; PAFAH1B3 inh: inactive; LYPLA2 counter: inactive; PAFAH1B2 inh: inactive; pPAFAH inh: inactive

Results for COc1ccc2oc(=O)c(C(=O)OCC(=O)c3ccc([N+](=O)[O-])cc3)cc2c1 ?
LYPLA1 inh: inactive; LYPLA2 counter: inactive; pPAFAH inh: inactive

How did CCOC(=O)/C(=N\Nc1ccc(Br)cc1)N1CCN(c2ccccc2OC)CC1 do in these assays?
PAFAH2 inh: inactive; PAFAH1B3 inh: inactive; PAFAH1B2 inh: inactive

How did CC(OC(=O)c1nc(Cl)ccc1Cl)C(=O)NC1CCCCC1C (stereo unspecified) do in these assays?
PAFAH2 inh: inactive; LYPLA1 inh: 16.1; PAFAH1B3 inh: inactive; LYPLA2 counter: inactive; PAFAH1B2 inh: inactive; pPAFAH inh: inactive; LYPLA1 confirm: inactive

Results for CCCCCC(=O)Nc1cc(S(=O)(=O)O)cc2cc(S(=O)(=O)O)cc(O)c12 ?
PAFAH2 inh: 57; PAFAH1B3 inh: 35; PAFAH1B2 inh: inactive

Results for CC(=O)Nc1ccc(NC(=O)COC(=O)c2ccco2)cc1 ?
PAFAH2 inh: inactive; LYPLA1 inh: inactive; PAFAH1B3 inh: inactive; LYPLA2 counter: inactive; PAFAH1B2 inh: inactive; pPAFAH inh: inactive

Results for O=C1CC2(CCN(C(=O)COc3ccc(Cl)cc3)CC2)Oc2ccccc21 ?
PAFAH2 inh: inactive; LYPLA1 inh: 15.8; PAFAH1B3 inh: inactive; LYPLA2 counter: inactive; PAFAH1B2 inh: inactive; pPAFAH inh: inactive; LYPLA1 confirm: 20.7

How did O=S(=O)(NC(CO)Cc1ccccc1)c1cc(Cl)ccc1F (stereo unspecified) do in these assays?
PAFAH2 inh: inactive; PAFAH1B3 inh: inactive; PAFAH1B2 inh: inactive

What do the screens show for `O=[N+]([O-])c1ccc(S(=O)(=O)Nc2nc3ccccc3nc2Nc2ccccc2)cc1`?
LYPLA1 inh: inactive; LYPLA2 counter: inactive; pPAFAH inh: inactive

Results for Cc1cc(C)c2c(N)c(C(=O)Nc3ncc(C)s3)sc2n1 ?
PAFAH2 inh: inactive; LYPLA1 inh: 27.5; PAFAH1B3 inh: inactive; LYPLA2 counter: inactive; PAFAH1B2 inh: inactive; pPAFAH inh: inactive; LYPLA1 confirm: 20.9

What do the screens show for `COc1ccc(C(=O)NC(=S)NCc2ccccc2)cc1OC`?
PAFAH2 inh: inactive; LYPLA1 inh: inactive; PAFAH1B3 inh: inactive; LYPLA2 counter: inactive; PAFAH1B2 inh: inactive; pPAFAH inh: 30.3

Results for CCCCC1OC23CCCCC2C(C#N)(C#N)C1(C#N)C(=N)O3 (stereo unspecified) ?
PAFAH2 inh: 41; LYPLA1 inh: 15; PAFAH1B3 inh: 36; LYPLA2 counter: inactive; PAFAH1B2 inh: 30; pPAFAH inh: inactive; LYPLA1 confirm: inactive

How did Cc1ccc(NC(=O)Nc2cnccn2)cc1Cl do in these assays?
PAFAH2 inh: inactive; LYPLA1 inh: inactive; PAFAH1B3 inh: inactive; LYPLA2 counter: inactive; PAFAH1B2 inh: inactive; pPAFAH inh: inactive

How did COc1ccc(/C=C2/Sc3ccc(C(=O)NCCCN4CCOCC4)cc3NC2=O)cc1OC do in these assays?
PAFAH2 inh: inactive; LYPLA1 inh: 36.9; PAFAH1B3 inh: inactive; LYPLA2 counter: inactive; PAFAH1B2 inh: inactive; pPAFAH inh: inactive; LYPLA1 confirm: 66.5
